Reference: the supplement of paper PMC9844399
Where a name gives a salt, the structure may show the parent alone. A number with no mark means an inactive call.

These compounds were tested on HeLa (assay: MALAT1 nuclear FISH intensity, robust Z-score vs DMSO; higher = more nuclear MALAT1 lncRNA, active = -3 or less). Conditions: 10 µM; 6 h.
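Further: High-content confocal imaging of branched-DNA amplified FISH in 384-well plates, Hoechst-defined nuclei, score is well value minus plate DMSO median over DMSO robust SD, four wells per compound.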

| SMILES | MALAT1 nuclear FISH intensity |
| --- | --- |
| Cc1ccccc1N1C(=O)c2cc(S(N)(=O)=O)c(Cl)cc2NC1C (stereo not given) [Metolazone] | 0.0717 |
| CCC1=C(C)CN(C(=O)NCCc2ccc(S(=O)(=O)NC(=O)N[C@H]3CC[C@H](C)CC3)cc2)C1=O [Glimepiride] | -0.417 |
| Nc1nc2c(nc(Br)n2[C@@H]2O[C@@H]3COP(=O)(O)O[C@H]3[C@H]2O)c(=O)[nH]1 [8-Bromo-cGMP] | -1.17 |
| COc1c(C)c2c(c(O)c1C/C=C(\C)CCC(=O)O)C(=O)OC2 [Mycophenolic acid] | -0.749 |
| CCOc1nc2cccc(C(=O)O)c2n1Cc1ccc(-c2ccccc2-c2nnn[nH]2)cc1 [Candesartan] | 1.01 |
| CO[C@@]12[C@H](COC(N)=O)C3=C(C(=O)C(C)=C(N)C3=O)N1C[C@@H]1N[C@@H]12 [Mitomycin C] | 0.475 |
| CCCCCCCCCCCCCCCCCCOC[C@@H](COP(=O)([O-])OCC[N+](C)(C)C)OC [1-Octadecyl-2-methylglycero-3 PC] | 1.37 |
| C[C@H](CCC(=O)O)[C@H]1CC[C@H]2[C@@H]3[C@H](O)C[C@@H]4C[C@H](O)CC[C@]4(C)[C@H]3C[C@H](O)[C@]12C [Cholic acid] | -1.04 |
| CSCC[C@H](NC(=O)c1ccc(NC[C@@H](N)CS)cc1-c1ccccc1)C(=O)O [FTI-276 trifluoroacetate salt] | 0.137 |
| CCC[C@H](N[C@@H](C)C(=O)N1[C@H](C(=O)O)C[C@@H]2CCCC[C@@H]21)C(=O)OCC [Perindopril Erbumine] | 1.69 |
| Nc1nc(O)c2ncn(CCC(CO)CO)c2n1 [Penciclovir] | 1.38 |
| CCC[C@H](NC(=O)/C(C#N)=C/c1cccc(Br)n1)c1ccccc1 | 1.27 |
| O=C1NCN(c2ccccc2)C12CCN(CCCC(c1ccc(F)cc1)c1ccc(F)cc1)CC2 [Fluspirilene] | 1.28 |
| Cc1[nH]cnc1CN1CCc2c(c3ccccc3n2C)C1=O | -1.58 |
| COc1cc2nc(N3CCN(C(=O)C4CCCO4)CC3)nc(N)c2cc1OC (stereo not given) | -0.488 |
| CC1=CC(=O)c2ccccc2C1=O [Menadione] | -1.95 |
| OCCN1CCN(CCCN2c3ccccc3Sc3ccc(Cl)cc32)CC1 [Perphenazine] | 1.63 |
| CC12CC3CC(C)(C1)CC(N)(C3)C2 | -0.532 |
| CC(=O)OCOC(c1cc([N+](=O)[O-])ccc1Oc1ccc(Br)cc1)P(=O)(OCOC(C)=O)OCOC(C)=O (stereo not given) | -0.77 |
| CNC(=O)[C@H](Cc1c[nH]c2ccccc12)NC(=O)[C@@H](CC(=O)NO)CC(C)C | -0.896 |

| SMILES | MALAT1 nuclear FISH intensity |
| --- | --- |
| C[C@@H]1C/C=C/C=C/C=C/C=C/[C@H](O[C@@H]2O[C@H](C)[C@@H](O)[C@H](N)[C@@H]2O)C[C@@H]2O[C@](O)(C[C@@H](O)C[C@H]3O[C@@H]3/C=C/C(=O)O1)C[C@H](O)[C@H]2C(=O)O [Natamycin] | 0.00726 |
| COc1ccc2cc1Oc1ccc(cc1)C[C@H]1c3cc(c(OC)cc3CCN1C)Oc1c(OC)c(OC)cc3c1[C@H](C2)N(C)CC3 [Tetrandine] | -0.0671 |
| CCOc1cc(CC(=O)N[C@@H](CC(C)C)c2ccccc2N2CCCCC2)ccc1C(=O)O [Repaglinide] | -0.349 |
| CO[C@@]1(NC(=O)C2SC(=C(C(N)=O)C(=O)O)S2)C(=O)N2C(C(=O)O)=C(CSc3nnnn3C)CS[C@@H]21 (stereo not given in full) [Cefotetan Disodium] | 0.0769 |
| NC(=O)c1cccc(N)c1 [3-aminobenzamide (3-ABA)] | -1.46 |
| C=CCNc1ncnc2ccc(Br)cc12 | -1.43 |
| COC(=O)c1c(C)[nH]c(C)c1C(=O)c1ccccc1Cc1ccccc1 | 1.4 |
| C[C@H]1c2cccc(O)c2C(=O)C2=C(O)[C@]3(O)C(=O)C(C(N)=O)=C(O)[C@@H](N(C)C)[C@@H]3[C@@H](O)[C@@H]21 | 1.19 |
| OC(CNCC(O)C1CCc2cc(F)ccc2O1)C1CCc2cc(F)ccc2O1 (stereo not given) | 1.08 |
| O=C1NC(=O)C(c2ccccc2[N+](=O)[O-])=C1Nc1ccc(O)c(Cl)c1 | -1.18 |
| Clc1ccc(C(c2ccc(Cl)cc2)[n+]2ccn(CC(OCc3ccc(Cl)cc3Cl)c3ccc(Cl)cc3Cl)c2)cc1 (stereo not given) [Calmidazolium chloride] | -1.68 |
| C#C[C@]1(O)CC[C@H]2[C@@H]3CCC4=CC(=O)CC[C@@H]4[C@H]3CC[C@@]21CC [Levonorgestrel] | 0.256 |
| CO[C@H]1C[C@@H]2CC[C@@H](C)[C@@](O)(O2)C(=O)C(=O)N2CCCC[C@H]2C(=O)O[C@H]([C@H](C)C[C@@H]2CC[C@@H](OCCO)[C@H](OC)C2)CC(=O)[C@H](C)/C=C(\C)[C@@H](O)[C@@H](OC)C(=O)[C@H](C)C[C@H](C)/C=C/C=C/C=C/1C [Everolimus] | 2.49 |
| COc1cc(C(=O)NCc2ccc(OCCN(C)C)cc2)cc(OC)c1OC | 0.229 |
| C[C@H]1[C@H](NC(=O)/C(=N\OC(C)(C)C(=O)O)c2csc(N)n2)C(=O)N1S(=O)(=O)O [Aztreonam] | 0.0374 |
| CC[C@]1(O)C[C@H]2CN(CCc3c([nH]c4ccccc34)[C@@](C(=O)OC)(c3cc4c(cc3OC)N(C=O)[C@H]3[C@@](O)(C(=O)OC)[C@H](OC(C)=O)[C@]5(CC)C=CCN6CC[C@]43[C@@H]65)C2)C1 [Vincristine Sulfate] | 0.345 |
| O=[N+]([O-])c1cccc2c(Br)[nH]nc12 [Bromo-7-nitroindazole] | -0.538 |
| CCN(CC)CCNC(=O)c1cc(Cl)c(N)cc1OC | 0.662 |
| CN(C)/N=N/c1[nH]cnc1C(N)=O [Dacarbazine] | 0.246 |
| Fc1ccc([C@@H]2CCNC[C@H]2COc2ccc3c(c2)OCO3)cc1 [Paroxetine hydrochloride hemihydrate] | 0.979 |
